“And” between values parts separate entries of the source, which are not always exact repeats. Equal values may be shown once. Records with an inconclusive call do not appear. Some compounds were tested as several samples or in several runs, with calls that do not always agree. The source made the active and inactive calls. Unless noted, calls come from the whole dose curve; as a rule, active = well fitted curve in the direction sought with a large enough effect in the repeat runs; inconclusive = weak or mixed curves; inactive = no such curve, though single readings can be large; an effect the other way counts as inactive or inconclusive.
Experiments:
[1] = qHTS RealTime-Glo MT Cell Viability Assay in HEK293 cells - 0 hour (AID 1224880); note: top concentration of the series differs between compounds; nearly all actives have a fitted effect of over 45% in size
Summary of the method: (§1)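 Cells were seeded together with NanoLuc luciferase and a prosubstrate that viable cells reduce to a luciferase substrate. After a 5 h incubation at 37 C/5% CO2, compounds were added and luminescence was measured repeatedly during 40 h of treatment.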

[2] = A CellTox Green Cytotoxicity Assay to monitor cytotoxicity in HEK293 cells - 32 hour (AID 1224881); note: nearly all actives have a fitted effect of over 40% in size
Summary of the method: (§2)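 Nonlytic real-time cytotoxicity: HEK293 + CellTox Green reagent plated, 5 h preincubation, pintool compound addition (23 nL in DMSO), 37 C for 40 h, fluorescence measured at successive time points.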

[3] = A CellTox Green Cytotoxicity Assay to monitor cytotoxicity in HepG2 cells - 0 hour (AID 1224882); note: nearly all actives have a fitted effect of over 35% in size
Summary of the method: (§3)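 Read-out is fluorescence of a cyanine dye excluded from live cells that stains DNA of dead HepG2 cells, with signal proportional to cytotoxicity. Plates were read at 0, 8, 16, 24, 32 and 40 h after compound addition.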

[4] = A CellTox Green Cytotoxicity Assay to monitor cytotoxicity in HepG2 cells - 32 hour (AID 1224883); note: nearly all actives have a fitted effect of over 50% in size
Summary of the method: as §3

[5] = A CellTox Green Cytotoxicity Assay to monitor cytotoxicity in HEK293 cells - 8 hour (AID 1224884); note: nearly all actives have a fitted effect of over 35% in size
Summary of the method: as §2

[6] = qHTS RealTime-Glo MT Cell Viability Assay in HepG2 cells - 16 hour (AID 1224885); note: nearly all actives have a fitted effect of over 50% in size
Summary of the method: (§4)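 qHTS, HepG2, 600 cells/well, RealTime-Glo (NanoLuc + prosubstrate) added with cells; 5 h preincubation; DMSO compound addition; 37 C; luminescence at 0/8/16/24/32/40 h.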

[7] = qHTS RealTime-Glo MT Cell Viability Assay in HEK293 cells - 24 hour (AID 1224886); note: nearly all actives have a fitted effect of over 50% in size; note: potency is the fitted concentration of half-maximal effect
Summary of the method: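 Assay medium contained NanoLuc luciferase plus cell-permeant prosubstrate, added with HEK293 cells at 600 cells/well. After 5 h at 37 C/5% CO2 compounds were added; plates stayed at 37 C for 40 h with serial luminescence reads.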

[8] = qHTS RealTime-Glo MT Cell Viability Assay in HEK293 cells - 8 hour (AID 1224887); note: top concentration of the series differs between compounds; nearly all actives have a fitted effect of over 50% in size
Summary of the method: as §1

[9] = A CellTox Green Cytotoxicity Assay to monitor cytotoxicity in HEK293 cells - 16 hour (AID 1224888); note: nearly all actives have a fitted effect of over 35% in size
Summary of the method: as §2

[10] = A CellTox Green Cytotoxicity Assay to monitor cytotoxicity in HepG2 cells - 8 hour (AID 1224890); note: nearly all actives have a fitted effect of over 45% in size
Summary of the method: as §3

[11] = qHTS assay to identify small molecule antagonists of the estrogen receptor alpha (ER-alpha) signaling pathway using the BG1 cell line in the presence of 0.1 nM 17-beta-estradiol - cell viability counter screen (AID 1259241); note: nearly all actives have a fitted effect of over 40% in size
Summary of the method: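 CellTiter-Fluor read (30 min, 37C) on ER-alpha/ERE-luc VM7Luc4E2 cells; 22 hr compound treatment; agonist 0.1 nM E2 final; same-well multiplex.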

[12] = qHTS assay to identify small molecule antagonists of the androgen receptor (AR) signaling pathway using the MDA cell line in the presence of 0.5 nM R1881 - cell viability counter screen (AID 1259242); note: nearly all actives have a fitted effect of over 45% in size
Summary of the method: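 Counter screen for cytotoxicity run in the same wells as the AR antagonist reporter screen: MDA-kb2 cells were treated 16 hr with test compounds and 0.5 nM R1881, then live-cell protease activity was measured by fluorescence.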

[13] = biological target: Estrogen receptor (Homo sapiens) (UniProt P03372); experiment: qHTS assay to identify small molecule antagonists of the estrogen receptor alpha (ER-alpha) signaling pathway using the BG1 cell line in the presence of 0.1 nM 17-beta-estradiol (AID 1259244); note: nearly all actives have a fitted effect of over 50% in size
Summary of the method: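 Cells: VM7Luc4E2, endogenous ER-alpha, 4x ERE-luc stable. Pre-culture 5 d, phenol red-free, charcoal-stripped FBS. Plated 24 h, compound + E2 0.1 nM final, 22 h 37C/5% CO2. Readout ONE-Glo luminescence.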

[14] = qHTS assay to identify small molecule HDAC inhibitors (AID 1259364); note: top concentration of the series differs between compounds; nearly all actives have a fitted effect of over 45% in size
Summary of the method: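 Luminescence from a cell-permeant luminogenic class I/II HDAC substrate reports endogenous deacetylase activity in intact HCT-116 cells treated with compounds for 2 h.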

[15] = qHTS assay to identify small molecule HDAC inhibitors - cell viability counter screen (AID 1259365)
Summary of the method: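 To flag cytotoxic hits, 1,500 wild-type HCT-116 cells per well, plated the day before, receive test compounds for 2hr at 37 C before CellTiter-Glo reagent and a luminescence read.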

[16] = qHTS assay to identify small molecule antagonists of the sonic hedgehog signaling (Shh) pathway - cell viability counter screen (AID 1259367); note: nearly all actives have a fitted effect of over 55% in size
Summary of the method: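 Seed 3T3 Gli1-Luc cells at 2,000 per well; incubate 4 hr; add compound in DMSO, then conditioned medium; incubate at 37C with 5% CO2; add CellTiter-Fluor after 23 hr; read fluorescence 1 hr later.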

[17] = qHTS RealTime-Glo MT Cell Viability Assay in HepG2 cells - 0 hour (AID 1224889); note: nearly all actives have a fitted effect of over 50% in size
Summary of the method: as §4

[18] = qHTS assay to identify small molecule phospholipidosis (PLD) inducers (AID 1259344; active = well fitted curve in the direction sought with a large enough effect; an effect the other way counts as inactive or inconclusive)
Summary of the method: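 Quantitative HTS in HepG2: compound plus LipidTOX Red dye for 24 h, paraformaldehyde fixation with Hoechst 33342, widefield high-content imaging; amiodarone as positive and DMSO as negative control.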

[19] = qHTS assay to identify small molecule agonists of the sonic hedgehog signaling (Shh) pathway - cell viability counter screen (AID 1259366); note: nearly all actives have a fitted effect of over 50% in size
Summary of the method: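 Fluorescence from CellTiter-Fluor reports live cells in this counter screen. NIH/3T3-derived Gli1-Luc reporter cells receive test compounds for 24hr at 37C; reagent goes in at 23hr.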

[20] = biological target: Androgen receptor (Homo sapiens) (UniProt P10275); experiment: qHTS assay to identify small molecule antagonists of the androgen receptor (AR) signaling pathway using the MDA cell line in the presence of 0.5 nM R1881 (AID 1259243); note: nearly all actives have a fitted effect of over 50% in size
Summary of the method: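 Luciferase luminescence is the read-out: compounds are tested for suppressing 0.5 nM R1881-driven MMTV reporter activity in MDA-kb2 cells after 16 hr at 37C.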

Measured: Potency

Estrogen receptor (Homo sapiens), sequence (P03372 whole entry, looked up): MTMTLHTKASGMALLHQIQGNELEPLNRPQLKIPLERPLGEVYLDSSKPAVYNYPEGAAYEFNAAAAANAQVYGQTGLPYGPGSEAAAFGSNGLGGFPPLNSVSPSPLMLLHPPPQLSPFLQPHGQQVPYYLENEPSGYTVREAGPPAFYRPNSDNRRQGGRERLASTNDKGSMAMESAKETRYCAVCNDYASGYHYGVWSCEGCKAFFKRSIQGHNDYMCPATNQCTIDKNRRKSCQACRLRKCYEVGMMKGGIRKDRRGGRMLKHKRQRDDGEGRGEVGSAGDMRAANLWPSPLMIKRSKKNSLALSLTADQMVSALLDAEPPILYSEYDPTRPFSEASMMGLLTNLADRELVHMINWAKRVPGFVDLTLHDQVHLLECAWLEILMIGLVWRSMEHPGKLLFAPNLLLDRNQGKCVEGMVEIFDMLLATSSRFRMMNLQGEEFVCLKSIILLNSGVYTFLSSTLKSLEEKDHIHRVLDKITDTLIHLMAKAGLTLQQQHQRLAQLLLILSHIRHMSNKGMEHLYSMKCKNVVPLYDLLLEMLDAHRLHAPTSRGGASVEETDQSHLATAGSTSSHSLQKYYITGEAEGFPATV
Androgen receptor (Homo sapiens), sequence (P10275 whole entry, looked up): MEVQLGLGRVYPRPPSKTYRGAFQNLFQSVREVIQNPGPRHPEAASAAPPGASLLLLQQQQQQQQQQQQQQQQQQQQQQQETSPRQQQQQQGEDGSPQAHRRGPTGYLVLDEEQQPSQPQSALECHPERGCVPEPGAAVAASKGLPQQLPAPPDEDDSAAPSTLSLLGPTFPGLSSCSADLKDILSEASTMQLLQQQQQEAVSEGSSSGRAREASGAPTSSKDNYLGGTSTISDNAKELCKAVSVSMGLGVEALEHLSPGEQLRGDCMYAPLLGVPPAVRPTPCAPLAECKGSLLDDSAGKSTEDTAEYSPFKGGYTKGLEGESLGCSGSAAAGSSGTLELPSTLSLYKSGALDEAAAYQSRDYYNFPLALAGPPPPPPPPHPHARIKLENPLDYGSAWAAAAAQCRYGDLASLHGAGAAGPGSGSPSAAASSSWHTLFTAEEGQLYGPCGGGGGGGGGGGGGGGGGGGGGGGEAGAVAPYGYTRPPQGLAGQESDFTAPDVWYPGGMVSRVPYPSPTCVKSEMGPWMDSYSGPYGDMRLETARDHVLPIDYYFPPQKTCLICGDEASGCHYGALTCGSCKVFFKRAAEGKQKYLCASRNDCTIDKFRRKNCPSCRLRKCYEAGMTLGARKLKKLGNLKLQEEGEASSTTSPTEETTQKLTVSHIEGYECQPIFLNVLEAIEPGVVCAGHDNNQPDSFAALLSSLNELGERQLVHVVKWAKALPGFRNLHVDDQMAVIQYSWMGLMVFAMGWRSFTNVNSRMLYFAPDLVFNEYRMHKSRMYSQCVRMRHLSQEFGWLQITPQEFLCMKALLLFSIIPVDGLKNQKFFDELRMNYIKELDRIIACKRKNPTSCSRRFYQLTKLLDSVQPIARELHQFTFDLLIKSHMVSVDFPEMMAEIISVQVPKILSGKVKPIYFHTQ

COc1ccc(N)c(C)c1
not listed: [17] | [18] | [19] | [20]
inactive: all other assays above

CCOC(=O)c1ccc(N)cc1
not listed: [13] | [20]
inactive: all other assays above

C=Cc1ccc(C)cc1
not listed: [10] | [13] | [18] | [19] | [20]
inactive: all other assays above

CC(=O)CC(C)(C)O
not listed: [10] | [18] | [19]
inactive: all other assays above

CC(=O)OCCOC(C)=O
not listed: [10] | [17] | [18] | [20]
inactive: all other assays above

C=C(C)CNCC
not listed: [10] | [13] | [18] | [20]
inactive: all other assays above

Nc1nc(N)nc(-c2ccccc2)n1
not listed: [17] | [18] | [20]
inactive: all other assays above

CCCCCCCC=O
not listed: [18] | [20]
inactive: all other assays above

COCCOC(=O)c1ccccc1C(=O)OCCOC
not listed: [13] | [18] | [19] | [20]
inactive: all other assays above

CC(C)CC(=O)CC(C)CC(C)C (stereo not drawn)
inactive and 19.5 µM (active): [7]
not listed: [13] | [17] | [18] | [19]
inactive: all other assays above

COc1ccccc1OCC(O)CO (stereo not drawn)
not listed: [13] | [19]
inactive: all other assays above

Cc1ccc2ncccc2c1
not listed: [17] | [18] | [20]
inactive: all other assays above

CCCOC(=O)c1ccccc1
not listed: [10] | [13] | [20]
inactive: all other assays above

CN/C(=C\[N+](=O)[O-])NCCSCc1csc(CN(C)C)n1
not listed: [13]
inactive: all other assays above

CC(=O)c1ccc(O)cc1
not listed: [18] | [19] | [20]
inactive: all other assays above

Clc1ccccn1
not listed: [13] | [18] | [20]
inactive: all other assays above

CCO[Si](CCC#N)(OCC)OCC
not listed: [18] | [20]
inactive: all other assays above
